The campaign covered roughly 360,000 compounds. About 160 (0.044%) were called active. This excerpt belongs to a sample that is enriched for actives. Values without a mark were called inactive. No stated cut-off is given here; in the data, active means survival enhancement above about 18%; inactive means the rest.

A short description of the assay: compounds raising survival of dissociated human iPSCs – cell-based, ATPlite luminescence, primary screen (AID 602274).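 Further: cells exposed to compounds for 16 hours before the ATP read.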 The conditions noted are these: hiPSC single-cell survival, at 20 µM, stronger effect = higher value, 100% = ROCK inhibitor wells, 0% = DMSO.
As to `CN1CCN(C(=O)c2ccc(-c3cc4nc(NCc5cccnc5)n(C)c(=O)c4s3)cc2)CC1`, the survival enhancement was -0.7%.
`CC1(C(=O)NS(=O)(=O)c2cccc(F)c2)CCN1C(=O)Cc1cc(F)ccc1F` (centres undefined): the survival enhancement is 0.9%.
As for `Cc1noc(C)c1NC(=O)Nc1ccc2c(c1)C(=O)N([C@H](C)CO)C[C@H](C)[C@@H](CN(C)C(=O)Nc1ccc(C(F)(F)F)cc1)O2`, the survival enhancement was -1.8%.
Take `CCNC(=O)N1CCCC(C(=O)c2ccc(-c3ccccc3)cc2)C1` (centres undefined): the survival enhancement was 1.4%.
Consider `Nc1[nH]c(=S)nc2nc(-c3ccccc3)c(-c3ccccc3)nc12`, for which the survival enhancement was -2%.
The value for `COc1ccccc1P(=O)(c1ccccc1)c1ccccc1NC(C)=O` (centres undefined) was -0.7%; that for `CCOC(=O)c1ccn(-c2nc(-c3ccco3)cc(C(F)(F)F)n2)n1` was -0.8%.
For `COC(=O)C1NN=C(C(=O)c2ccc(Br)cc2)C1c1cccc(Br)c1` (centres undefined), the survival enhancement was 2.6%.
As to `CC(C)Oc1ccc(S(=O)(=O)N2CCOCC2)cc1NC(=O)C1CSC2(C)CCC(=O)N12` (centres undefined), the survival enhancement was -0.5%.
The value for `CCCCN1C(=O)CC(N2CCOCC2)C1=O` (centres undefined) was 1.8%; that for `CCc1nnc(NC(=O)C2CC(=O)N(c3ccc4c(c3)OCCO4)C2)s1` (centres undefined) was -0.7%; that for `C=CCn1c(C23CC4CC(CC(C4)C2)C3)n[nH]c1=S` was -0.3%.
For `Cc1c(S(=O)(=O)N2CC(C)CC(C)C2)c(=O)n(C)c(=O)n1C` (centres undefined), the survival enhancement was -0.4%.
Turning to `CC1CCCCC12NC(=O)N(CC(=O)N1CCN(c3ccccc3)CC1)C2=O` (centres undefined), the survival enhancement is -0.5%.
In the case of `CCC(=O)c1ccc(OCC(O)CN2C(=O)NC(C)(C)C2=O)cc1` (centres undefined), the survival enhancement is 0.2%.
As to `NNC(=O)c1cnn(-c2ccccc2)c1C(F)(F)F`, the survival enhancement is -0.5%.
Regarding `COc1ccc2c(c1)c(=O)c(C(=O)c1ccc(Cl)cc1)cn2CC(=O)Nc1ccc(F)cc1`, the survival enhancement is 35.8% (active).
In the case of `CN1C(=O)[C@H]2[C@@H](C3CC3)N3C(=O)CN(Cc4ccccc4)C(=O)[C@@]3(C)[C@H]2C1=O`, the survival enhancement is -2.2%.
Consider `CCOC(=O)C1=CCC2C(=O)N(Cc3ccccc3)C(=O)C12` (centres undefined), for which the survival enhancement is -0.2%.
For the molecule `CC1CCCCC1NC(=O)CCS(=O)(=O)c1cccc2nonc12` (centres undefined), the survival enhancement was 1.2%.
For the molecule `C[C@H]1CN([C@@H](C)CO)C(=O)c2cc(Br)cnc2O[C@H]1CN(C)S(=O)(=O)c1cccs1`, the survival enhancement was 3.8%.
`O=C(Nc1cccnc1)c1ccc(Cl)cc1[N+](=O)[O-]`: the survival enhancement was -1.2%.
As to `CC(C)CCOc1ccc(C(=O)Nc2cc(S(=O)(=O)N3CCOCC3)ccc2N2CCOCC2)cc1`, the survival enhancement is -2.4%.
As to `CCN(CC)c1ccc(C(=O)c2cnc(/N=C/N(C)C)s2)cc1`, the survival enhancement is -0.3%.
With `OC[C@@H]1CN(Cc2ccc(Cl)cc2)C[C@H](n2cnc3c(NCc4ccncc4)ncnc32)O1`, the survival enhancement was 0.8%.
Take `COc1cc(OC)cc(-c2c(C#Cc3ccsc3)c3cc(-c4ccc(SC)cc4)ccc3n2C)c1`: the survival enhancement is 1.4%.
Consider `CCCCN(C(=O)c1ccc2ccccc2c1)c1c(N)n(CCCC)c(=O)[nH]c1=O`, for which the survival enhancement was -0.4%.
For `Cc1nc2ccccc2nc(=O)c1NNc1ccc([N+](=O)[O-])cc1`, the survival enhancement is -1.5%.
For `COc1ccc(-c2cc(C(F)(F)F)n3nc(C(=O)N4CCOCC4)c(Cl)c3n2)cc1`, the survival enhancement was 3.2%.
As to `COc1cc(OC)cc(C(=O)Nc2ncc3c(n2)CC(C)(C)CC3=O)c1`, the survival enhancement was 1.7%.
With `COc1ccc(C(C#N)(CC(=O)O)c2cnccn2)cc1OC` (centres undefined), the survival enhancement is 27% (active).
For `Cc1ccc2c(c1)nnc1nnc(SCC(=O)O)n12` the value was -0.2%.
As to `COc1ccc(Cl)cc1NC(=O)[C@@H]1CCCN1C(=O)c1cccs1`, the survival enhancement was 1.2%.
The value for `Cc1c(-c2nn(C)c(=O)c3ccccc23)oc2ccc(F)cc2c1=O` was -1.5%; that for `CC(=NCc1ccc2c(c1)OCO2)C1=C(O)c2ccccc2C1=O` was 2.2%.
Turning to `COC(=O)c1ccc2nc(C3CCCCC3)c(Cc3cccc(F)c3)n2c1`, the survival enhancement is -0.3%.
Consider `COC(=O)C1=NNC2(c3ccc(C)cc3)C(=O)N(c3cccc(C)c3C)C(=O)C12` (centres undefined), for which the survival enhancement is 1.4%.
As to `CN(C)S(=O)(=O)c1ccc(N2CCCC2)c(C(=O)Nc2ccc(Br)cc2F)c1`, the survival enhancement was -0.6%.
For the molecule `CCCNc1c(N)c(=O)c1=O`, the survival enhancement is -0.6%.
`C=CCn1nc(-c2ccccc2)c2c(C)onc2c1=O`: the survival enhancement was 0.6%.
`COCc1cc(C)nc2sc3c(=O)n(-c4cccc5ccccc45)nnc3c12`: the survival enhancement was 4.5%.
For `Cc1nc(CNS(=O)(=O)c2ccc(Oc3ccccc3)cc2)cs1` the value was -0.6%.
With `CNC(=O)c1nnc(Cc2ccc(Cl)cc2)o1`, the survival enhancement is 0.3%.
Regarding `CCOc1cc(/C=C/C(=O)OCC(=O)NCCN2C(=O)CSC2=O)ccc1OCC(C)C`, the survival enhancement was 3%.
The value for `COc1ccc(C(=O)CSc2nnc(NC(=O)C3CC(=O)N(c4cccc(OC)c4)C3)s2)cc1` (centres undefined) was 0.9%; that for `CCc1ccc([C@@H]2CC(=O)[C@@H]3CN(S(=O)(=O)c4ccc(C)cc4)[C@H](c4ccc(Cl)cc4)C[C@@H]3N2S(=O)(=O)c2ccc(C)cc2)cc1` was 0.5%; that for `COc1ccc(CCNC(=O)CN2C(=O)COc3ccc(S(=O)(=O)N4CCCC4)cc32)cc1OC` was 0.4%.
The value for `COc1ccc(C(=O)NNC(=O)c2cnccn2)cc1[N+](=O)[O-]` was -1.9%; that for `COC(=O)C1=C(C)N(C)C(=S)NC1c1cc(OC)ccc1OC` (centres undefined) was -1.1%; that for `O=C(Nc1cccc2cccnc12)c1ccc2sc([C@H]3C[C@H](O)[C@@H](CO)O3)nc2c1` was -1.8%.
Regarding `O=C(NN=Cc1ccccc1O)C(=O)NN=Cc1ccccc1O`, the survival enhancement is -1.8%.
Take `Cc1ccc(NC(=O)c2cnc(SCC(=O)NCC3CCCO3)n(C)c2=O)cc1` (centres undefined): the survival enhancement is 1.7%.
For `CC1CCCC(NC(=O)COC(=O)c2ccccc2C(=O)N(C)C2CCCCC2)C1C` (centres undefined), the survival enhancement was 0.8%.
As for `COc1ccc(C(C(=O)NCc2ccccc2)N(Cc2cccs2)C(=O)c2cnccn2)cc1` (centres undefined), the survival enhancement is 6.6%.
As to `N#Cc1ccccc1Sc1ccccc1C(=O)OCC(=O)NC1CCCCC1`, the survival enhancement is 1%.
The value for `C=CCc1cccc2cc(C(=O)NC3CCCC3)c(=O)oc12` was 0.2%; that for `CCC1CCCCN1CCNS(=O)(=O)c1ccc2c(c1)CCN2C(C)=O` (centres undefined) was -1.5%.
On to `Cc1c(C=O)c2ccccn2c1C(=O)c1ccncc1`, for which the survival enhancement is 0.1%.
With `COc1ccc(-c2ccc(CNCCCN3CCOCC3)o2)cc1Cl`, the survival enhancement was -1.8%.

The record behind these values is PubChem BioAssay AID602274 (Sanford-Burnham Center for Chemical Genomics, 2012).
